Reference: the supplement of paper PMC11001985

Compound: C#CCNC(=O)CCSSCCC(=O)NCCc1ccc(C=O)c(C=O)c1
Experiment: lysine labeling ratio R10:1 (500 µM / 50 µM probe), SILAC-ABPP in living cells; higher = lower intrinsic lysine reactivity toward the probe, active = 2 or less
Settings: HeLa; probe concentrations 500 vs 50 µM
Outline: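 SILAC light and heavy living HeLa cells in PBS at room temperature were labelled with 50 µM or 500 µM of an alkyne-tagged, disulfide-linked lysine probe, with forward and reverse label swaps. Mixed lysates were clicked to biotin-azide, trypsin-digested, captured on neutravidin, DTT-released, alkylated and analysed by LC-MS/MS on a TIMS-TOF Pro. R is the filtered median high-probe/low-probe MS1 peptide ratio per lysine, then the median across forward and reverse replicates. Ratios are capped at 20.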

Sequence of UniProt Q15149 (Q15149 whole entry): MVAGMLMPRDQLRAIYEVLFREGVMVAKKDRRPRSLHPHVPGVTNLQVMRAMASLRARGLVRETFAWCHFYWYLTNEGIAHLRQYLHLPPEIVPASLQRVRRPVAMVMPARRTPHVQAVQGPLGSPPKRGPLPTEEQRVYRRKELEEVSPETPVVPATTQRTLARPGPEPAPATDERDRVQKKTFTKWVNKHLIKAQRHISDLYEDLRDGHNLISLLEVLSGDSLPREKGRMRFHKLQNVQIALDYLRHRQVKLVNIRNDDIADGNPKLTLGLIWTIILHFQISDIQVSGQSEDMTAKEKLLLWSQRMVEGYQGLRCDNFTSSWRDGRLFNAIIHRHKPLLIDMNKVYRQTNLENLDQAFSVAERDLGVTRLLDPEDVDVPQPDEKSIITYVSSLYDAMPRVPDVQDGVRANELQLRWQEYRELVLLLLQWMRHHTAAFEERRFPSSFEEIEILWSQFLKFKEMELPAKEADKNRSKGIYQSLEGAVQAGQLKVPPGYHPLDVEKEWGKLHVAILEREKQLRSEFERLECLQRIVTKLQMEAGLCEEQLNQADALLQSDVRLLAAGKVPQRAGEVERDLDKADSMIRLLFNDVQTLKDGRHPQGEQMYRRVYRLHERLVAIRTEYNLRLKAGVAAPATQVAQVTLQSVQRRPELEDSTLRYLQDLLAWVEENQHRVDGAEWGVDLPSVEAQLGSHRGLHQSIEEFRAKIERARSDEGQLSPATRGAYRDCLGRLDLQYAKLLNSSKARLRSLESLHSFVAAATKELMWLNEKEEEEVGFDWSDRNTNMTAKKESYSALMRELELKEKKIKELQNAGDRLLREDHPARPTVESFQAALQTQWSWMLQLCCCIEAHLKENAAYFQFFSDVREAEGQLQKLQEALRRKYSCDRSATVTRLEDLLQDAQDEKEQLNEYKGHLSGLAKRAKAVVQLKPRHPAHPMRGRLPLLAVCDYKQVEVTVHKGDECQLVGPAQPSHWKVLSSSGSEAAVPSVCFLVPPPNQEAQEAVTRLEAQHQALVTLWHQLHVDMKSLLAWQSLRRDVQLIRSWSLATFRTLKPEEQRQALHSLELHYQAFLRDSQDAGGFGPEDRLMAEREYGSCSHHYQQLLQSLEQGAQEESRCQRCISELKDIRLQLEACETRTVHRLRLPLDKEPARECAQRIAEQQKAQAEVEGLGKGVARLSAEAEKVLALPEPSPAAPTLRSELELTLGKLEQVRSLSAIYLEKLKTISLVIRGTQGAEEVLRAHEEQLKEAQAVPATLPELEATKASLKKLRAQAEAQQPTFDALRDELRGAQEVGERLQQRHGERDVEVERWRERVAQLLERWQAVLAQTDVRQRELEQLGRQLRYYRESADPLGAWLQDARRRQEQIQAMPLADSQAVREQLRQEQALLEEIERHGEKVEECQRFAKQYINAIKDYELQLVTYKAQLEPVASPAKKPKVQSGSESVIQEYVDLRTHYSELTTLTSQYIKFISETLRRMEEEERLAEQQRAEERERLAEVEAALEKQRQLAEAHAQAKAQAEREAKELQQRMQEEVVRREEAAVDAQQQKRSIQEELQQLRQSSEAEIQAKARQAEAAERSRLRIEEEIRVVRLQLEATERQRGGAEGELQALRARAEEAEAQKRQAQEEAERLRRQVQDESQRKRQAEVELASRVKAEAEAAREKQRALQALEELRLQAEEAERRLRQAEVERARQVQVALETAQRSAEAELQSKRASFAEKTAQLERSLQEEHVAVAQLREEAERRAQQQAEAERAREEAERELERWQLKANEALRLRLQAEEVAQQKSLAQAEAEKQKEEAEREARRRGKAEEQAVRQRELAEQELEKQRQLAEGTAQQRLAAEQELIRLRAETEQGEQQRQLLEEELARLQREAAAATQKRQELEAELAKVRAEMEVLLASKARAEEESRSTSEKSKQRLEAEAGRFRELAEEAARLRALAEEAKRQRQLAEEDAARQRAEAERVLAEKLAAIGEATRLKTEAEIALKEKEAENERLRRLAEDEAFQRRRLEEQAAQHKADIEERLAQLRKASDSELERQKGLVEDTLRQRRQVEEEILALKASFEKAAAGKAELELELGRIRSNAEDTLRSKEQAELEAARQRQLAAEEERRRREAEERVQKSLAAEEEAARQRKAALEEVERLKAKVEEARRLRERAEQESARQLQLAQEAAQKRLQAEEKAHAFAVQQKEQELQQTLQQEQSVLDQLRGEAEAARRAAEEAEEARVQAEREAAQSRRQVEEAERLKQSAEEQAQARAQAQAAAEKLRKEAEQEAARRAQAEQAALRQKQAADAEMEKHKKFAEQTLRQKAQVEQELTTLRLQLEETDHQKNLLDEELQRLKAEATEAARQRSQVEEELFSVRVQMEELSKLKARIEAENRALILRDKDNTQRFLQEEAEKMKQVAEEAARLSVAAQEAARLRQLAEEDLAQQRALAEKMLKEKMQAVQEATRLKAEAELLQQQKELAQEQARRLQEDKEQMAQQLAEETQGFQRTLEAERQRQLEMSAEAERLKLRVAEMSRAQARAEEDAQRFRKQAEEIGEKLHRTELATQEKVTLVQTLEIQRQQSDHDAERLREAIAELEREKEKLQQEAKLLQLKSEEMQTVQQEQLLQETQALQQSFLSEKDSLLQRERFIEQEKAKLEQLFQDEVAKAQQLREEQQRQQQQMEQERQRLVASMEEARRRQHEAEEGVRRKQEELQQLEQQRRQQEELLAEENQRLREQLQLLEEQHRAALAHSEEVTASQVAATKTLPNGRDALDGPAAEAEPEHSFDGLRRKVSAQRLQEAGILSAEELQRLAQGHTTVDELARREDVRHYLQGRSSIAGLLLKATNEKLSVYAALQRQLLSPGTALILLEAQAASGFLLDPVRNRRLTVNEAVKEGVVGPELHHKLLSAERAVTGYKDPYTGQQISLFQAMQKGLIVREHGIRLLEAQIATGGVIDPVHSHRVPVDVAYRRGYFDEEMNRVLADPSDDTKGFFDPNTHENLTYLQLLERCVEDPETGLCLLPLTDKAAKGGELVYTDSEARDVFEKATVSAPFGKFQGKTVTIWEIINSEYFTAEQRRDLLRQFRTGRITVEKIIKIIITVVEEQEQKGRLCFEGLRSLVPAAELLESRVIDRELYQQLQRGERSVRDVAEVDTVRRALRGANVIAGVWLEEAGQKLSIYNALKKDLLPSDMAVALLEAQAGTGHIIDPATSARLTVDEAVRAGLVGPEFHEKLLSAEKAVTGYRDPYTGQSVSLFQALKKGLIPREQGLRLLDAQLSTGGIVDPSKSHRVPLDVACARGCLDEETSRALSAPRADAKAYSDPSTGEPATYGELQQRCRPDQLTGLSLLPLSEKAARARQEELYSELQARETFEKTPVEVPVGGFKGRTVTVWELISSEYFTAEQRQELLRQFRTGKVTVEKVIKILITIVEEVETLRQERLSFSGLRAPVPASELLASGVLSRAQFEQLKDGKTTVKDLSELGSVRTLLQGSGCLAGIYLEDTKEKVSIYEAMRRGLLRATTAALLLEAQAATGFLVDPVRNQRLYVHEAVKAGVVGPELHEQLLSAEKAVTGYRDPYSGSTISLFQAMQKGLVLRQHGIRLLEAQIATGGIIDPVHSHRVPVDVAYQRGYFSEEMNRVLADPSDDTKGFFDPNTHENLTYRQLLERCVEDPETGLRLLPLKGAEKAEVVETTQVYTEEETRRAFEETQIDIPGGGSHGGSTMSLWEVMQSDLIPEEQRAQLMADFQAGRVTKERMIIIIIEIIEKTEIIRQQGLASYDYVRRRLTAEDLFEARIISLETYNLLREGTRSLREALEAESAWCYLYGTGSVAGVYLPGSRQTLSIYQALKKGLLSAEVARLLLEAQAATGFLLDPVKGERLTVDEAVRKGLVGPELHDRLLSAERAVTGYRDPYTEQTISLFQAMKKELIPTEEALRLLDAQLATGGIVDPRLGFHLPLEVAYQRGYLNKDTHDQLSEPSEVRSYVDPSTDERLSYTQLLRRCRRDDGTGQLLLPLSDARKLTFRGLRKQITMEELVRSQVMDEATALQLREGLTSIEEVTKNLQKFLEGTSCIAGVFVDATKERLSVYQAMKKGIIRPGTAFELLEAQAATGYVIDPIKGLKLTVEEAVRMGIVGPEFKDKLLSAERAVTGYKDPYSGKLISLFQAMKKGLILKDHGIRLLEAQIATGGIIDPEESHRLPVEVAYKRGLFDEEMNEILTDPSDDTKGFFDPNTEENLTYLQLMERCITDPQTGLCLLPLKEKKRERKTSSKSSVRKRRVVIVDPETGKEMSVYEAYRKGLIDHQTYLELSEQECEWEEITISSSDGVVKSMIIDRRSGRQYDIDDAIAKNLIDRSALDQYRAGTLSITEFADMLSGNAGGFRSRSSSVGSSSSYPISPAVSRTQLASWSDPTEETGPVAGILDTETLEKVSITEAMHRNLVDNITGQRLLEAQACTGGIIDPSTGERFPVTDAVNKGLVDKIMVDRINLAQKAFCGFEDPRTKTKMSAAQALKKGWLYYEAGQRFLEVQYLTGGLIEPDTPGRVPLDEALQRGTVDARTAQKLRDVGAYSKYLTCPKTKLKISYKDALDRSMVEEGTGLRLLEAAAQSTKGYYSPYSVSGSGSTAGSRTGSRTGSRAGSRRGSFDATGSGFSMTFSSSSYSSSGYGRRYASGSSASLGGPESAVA
Sequence of UniProt P05787 (P05787 whole entry): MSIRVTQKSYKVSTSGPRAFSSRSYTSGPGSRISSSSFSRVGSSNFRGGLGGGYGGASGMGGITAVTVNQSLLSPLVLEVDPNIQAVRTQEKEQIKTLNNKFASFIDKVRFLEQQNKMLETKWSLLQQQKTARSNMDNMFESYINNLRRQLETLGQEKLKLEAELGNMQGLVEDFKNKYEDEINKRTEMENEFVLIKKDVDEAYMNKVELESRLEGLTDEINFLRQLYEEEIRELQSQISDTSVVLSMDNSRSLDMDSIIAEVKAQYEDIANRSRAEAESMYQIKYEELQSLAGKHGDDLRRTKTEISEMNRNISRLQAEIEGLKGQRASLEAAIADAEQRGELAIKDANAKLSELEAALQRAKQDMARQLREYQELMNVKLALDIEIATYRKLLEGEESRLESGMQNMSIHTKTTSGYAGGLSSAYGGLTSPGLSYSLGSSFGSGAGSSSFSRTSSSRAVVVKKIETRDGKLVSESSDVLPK

Target	lysine labeling ratio R10:1
ORMDL3 (lysine site: K79) (UniProt Q8N138)	5.16 (inactive)
UniProt P26639 (lysine site: K549)	0.996 (active)
DNAJC9 (lysine site: K198) (UniProt Q8WXX5)	2.94 (inactive)
GSN (lysine site: K239) (UniProt P06396)	4.08 (inactive)
ACSL4 (lysine site: K702) (UniProt O60488)	2.14 (inactive)
PFN1 (lysine site: K127) (UniProt P07737)	2.19 (inactive)
PDIA3 (lysine site: K130) (UniProt P30101)	3.07 (inactive)
TKT (lysine site: K59) (UniProt P29401)	4.48 (inactive)
EEA1 (lysine site: K583) (UniProt Q15075)	3.77 (inactive)
HSD17B10 (lysine site: K105) (UniProt Q99714)	2.63 (inactive)
UniProt P05787 (lysine site: K304)	7.25 (inactive)
UniProt Q15149 (lysine site: K4205)	1.51 (active)
ATAD3B (lysine site: K135) (UniProt Q5T9A4)	2.68 (inactive)
UniProt P61160 (lysine site: K368)	3.41 (inactive)
UniProt P07437 (lysine site: K58)	2.92 (inactive)
DSG2 (lysine site: K562) (UniProt Q14126)	6.57 (inactive)
LAMA5 (lysine site: K1940) (UniProt O15230)	1.65 (active)
EEF2 (lysine site: K572) (UniProt P13639)	2.79 (inactive)
ITGA6 (lysine site: K569) (UniProt P23229)	2.54 (inactive)
EPCAM (lysine site: K129) (UniProt P16422)	6.18 (inactive)

Target	lysine labeling ratio R10:1
EGFR (lysine site: K487) (UniProt P00533)	1.61 (active)
SPTAN1 (lysine site: K825) (UniProt Q13813)	4.08 (inactive)
MYH9 (lysine site: K1246) (UniProt P35579)	0.944 (active)
UniProt P46781 (lysine site: K66)	2.63 (inactive)
FAT4 (lysine site: K2512) (UniProt Q6V0I7)	2.31 (inactive)
ARHGAP17 (lysine site: K9) (UniProt Q68EM7)	1.92 (active)
SPTAN1 (lysine site: K1546) (UniProt Q13813)	0.8 (active)
FLNA (lysine site: K724) (UniProt P21333)	1.76 (active)
UniProt Q15149 (lysine site: K2182)	1.67 (active)
UniProt P0C0S5 (lysine site: K14)	1.12 (active)
NUCB1 (lysine site: K364) (UniProt Q02818)	2.75 (inactive)
SHMT2 (lysine site: K103) (UniProt P34897)	4.3 (inactive)
PTGES2 (lysine site: K233) (UniProt Q9H7Z7)	2.07 (inactive)
MCAM (lysine site: K286) (UniProt P43121)	2.67 (inactive)
IMPDH2 (lysine site: K134) (UniProt P12268)	2.5 (inactive)
UniProt P25705 (lysine site: K261)	2.94 (inactive)
CCT8 (lysine site: K37) (UniProt P50990)	1.6 (active)
EPHA2 (lysine site: K475) (UniProt P29317)	2.38 (inactive)
L1CAM (lysine site: K998) (UniProt P32004)	6.57 (inactive)
CALD1 (lysine site: K577) (UniProt Q05682)	1.1 (active)
